This is a sample that favours compounds with a hit; in the whole collection about 3.3% have one here.
AmpC no deterg: blocks E. coli AmpC beta-lactamase in detergent-free assay; 330,000 tested, 0.52% active; AID 485341; P00811; Potency, µM (top dose mostly 57.1 µM), for inactives: at the top dose activity change, negative = inhibition, hits mostly inhibitors; AmpC nitrocefin hydrolysis, absorbance 480 nm, 0.0001% Triton;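 also: plate controls were no compound for no effect and no enzyme for full effect; nearly all actives have a fitted effect of over 20% in size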
Target sequence (P00811 whole entry, looked up): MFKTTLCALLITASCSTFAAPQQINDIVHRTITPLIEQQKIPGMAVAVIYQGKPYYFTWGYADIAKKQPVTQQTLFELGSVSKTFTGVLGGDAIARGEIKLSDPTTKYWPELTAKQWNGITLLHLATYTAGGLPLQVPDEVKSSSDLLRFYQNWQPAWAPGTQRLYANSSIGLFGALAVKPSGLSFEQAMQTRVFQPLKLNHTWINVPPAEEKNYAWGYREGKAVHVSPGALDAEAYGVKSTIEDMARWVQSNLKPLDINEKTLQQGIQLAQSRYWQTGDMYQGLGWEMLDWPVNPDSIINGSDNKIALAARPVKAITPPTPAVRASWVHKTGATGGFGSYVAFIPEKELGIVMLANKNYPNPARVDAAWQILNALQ
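20 mM phosphate pH 7.0 + 0.01% (detergent screen) or 0.0001% Triton X-100; 5.3 nM AmpC reagent; cpd preinc 15 min RT; nitrocefin (800 uM stock) to start; A480 q20 s × 4 min; Activity was normalised to no-enzyme and no-compound control wells.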
Sm TGR block: inhibitors of Schistosoma mansoni thioredoxin glutathione reductase | Q962Y6 | purified TGR, DTNB reduction, TNB absorbance 405 nm | Potency, µM (titrated, usually from 114 µM), inactives show at the highest dose activity change, negative = inhibition, most hits filed as inhibitors | 360,000 tested, 3% active; also: % is scaled to controls: 0 for no effect and ±100 for the full control effect; nearly all actives have a fitted effect of over 60% in size
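Kinetic colorimetric format: TGR-catalysed, NADPH-driven DTNB reduction monitored via TNB absorbance. Enzyme dispensed at 20 nM; compound exposure 15 min at room temperature before reaction start.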
AmpC detergent: AmpC beta-lactamase inhibition with detergent present | P00811 | AmpC hydrolysis of nitrocefin, absorbance 480 nm, 0.01% Triton | Potency, µM (series often up to 114 µM), for the others: at the highest dose activity change, negative = inhibition, actives largely listed as inhibitors | 370,000 tested, 0.041% active | AID 485294;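 also: 0% = no-compound wells and -100% = no-enzyme wells; nearly all actives have a fitted effect of over 25% in size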
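20 mM phosphate pH 7.0 + 0.01% (detergent screen) or 0.0001% Triton X-100; 5.3 nM AmpC reagent; cpd preinc 15 min RT; nitrocefin (800 uM stock) to start; A480 q20 s × 4 min; Activity was normalised to no-enzyme and no-compound control wells.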
SARS PLpro yeast: SARS-CoV PLP inhibition in yeast. S. cerevisiae expressing SARS-CoV PLpro, growth rescue. Potency, µM (series often up to 32.9 µM), for inactives: at the highest dose activity, positive = growth rescue, hits mostly activators. 330,000 tested, 0.19% active. AID 485353; calls by dose curve; also: 0% is about no effect; nearly all actives have a fitted effect of over 55% in size
Tb PYK inh: inhibitors of Trypanosoma brucei pyruvate kinase. TbPYK enzyme, Kinase-Glo Plus ATP luminescence, 45 min. 410,000 tested, 0.12% active. Potency, µM (top dose mostly 76.8 µM), inactives show top-dose activity, negative = inhibition, hits mostly inhibitors; also: % is scaled to controls: 0 for no effect and ±100 for the full control effect; nearly all actives have a fitted effect of over 50% in size
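ADP (130 uM final) triggers the TbPYK reaction after compound addition; incubation is 45 min at room temperature. Kinase-Glo Plus is then added and luminescence imaged. Normalized data are fitted to concentration-effect curves.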
RE007 growth inh: less growth of the S. pombe RE007 Vpr strain; S. pombe RE007 Vpr strain, BacTiter-Glo ATP luminescence, 24 h; Potency, µM (highest dose often 92.2 µM), inactives show top-dose activity change, negative = less growth, hits mostly inhibitors; 360,000 tested, 0.21% active; AID 651644; active = well fitted falling curve with a large enough effect; inconclusive = small, poorly fitted or top-dose-only effect; inactive = no such curve, though single readings can be large or run the other way; also: % is scaled to controls: 0 for no effect and ±100 for the full control effect; nearly all actives have a fitted effect of over 50% in size
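Fission yeast strain RE007, carrying one chromosomally integrated HIV-1 vpr copy, was seeded at OD 0.01 in PMG+AL medium with 23 nL pinned compound. After 24 h at 30 °C and 99% humidity, viability was read by BacTiter-Glo luminescence.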
Active calls of the source: *; ? = inconclusive; · = no result shown; [ ] = remark or other dose. Unless noted, calls follow the shape of the dose curve; as a rule, active = well fitted curve in the direction sought with a large enough effect; inconclusive = small, poorly fitted or top-dose-only effect, or another doubt; inactive = no such curve, though single readings can be large; an effect the other way counts as inactive or inconclusive. Potency is read from the fitted curve at half-maximal effect.

SMILES | AmpC no deterg | Sm TGR block | AmpC detergent | SARS PLpro yeast | Tb PYK inh | RE007 growth inh
Nc1ncnc2c1ncn2[C@@H]1O[C@H](COP(=O)(O)OP(=O)(O)OP(=O)(O)O)[C@@H](O)[C@H]1O | -36% | -6% | ? | · | -20% | 3.2µM*
CC(=O)c1ccc2noc(-c3cccc(C)c3)c2c1 | -4% | 18µM* | ? | -1% | 3% | -12%
O=C(NCc1ccccc1)[C@@H]1CCCN1C(=O)[C@@H]1CCCN1C(=O)c1cccs1 | · | · | · | · | -5% | 3%
C/C(=N\NC(=O)c1nn(C)c(C)c1Br)c1cccc(NC(=O)c2ccoc2C)c1 | 32µM* | -2% | ? | -8% | -5% | 24%
Cc1cc(C)cc(-n2c(SCC(=O)N3CCc4ccccc43)nc3c([nH]c4ccccc43)c2=O)c1 | · | 3% | -6% | · | 0% | ·
Cc1ccc2cc(C#N)c(N3CCCN(C(=O)C4CCCO4)CC3)nc2c1C (stereo not given) | 121% | -4%[11.4 µM] | -16% | -5% | 6% | -8%
CC(=O)OCC1=C(C(=O)O)N2C(=O)C(NC(=O)C(C)Cn3nc(C)c(Cl)c3C)C2SC1 (stereo not given) | -8% | 28µM* | -9% | -3% | -5% | -7%
CCOC(=O)C(=Cc1ccc(Br)cc1)C(=O)OCC | -11% | 3.5µM* | -17% | -4% | -3% | ?
O=c1c(Cl)c(Cl)cnn1Cc1nnc(-c2ccccc2Br)o1 | -40% | 6.3µM* | ? | -11% | 4% | 4%
COc1ccc(NC(C)=O)cc1S(=O)(=O)N1CCn2cccc2C1C (stereo not given) | 27% | 25µM* | -2% | -1% | 0% | -9%
COc1ccccc1CN1CCNC(=O)C1CC(=O)NC1Cc2ccccc2C1 (stereo not given) | 23% | -36% | 5% | 0% | 4% | -16%
Nn1c(Cc2cccc3ccccc23)n[nH]c1=S | -18% | 9% | 8% | 4% | ? | 8%
O=C1CC(N2CCN(c3ccc(Cl)cc3)CC2)C(=O)N1c1ccc(F)cc1 (stereo not given) | 29% | ? | 0% | -12% | 3% | 3%
Cn1c(COc2ccc(Cl)cc2)nnc1SCc1ncc(-c2ccccc2)o1 | 106% | 22µM* | 3% | -4% | -15% | 5%
CC1=CC(c2ccc(Cl)cc2)n2nc(NS(=O)(=O)c3ccc(C)cc3)nc2N1 (stereo not given) | -29% | 32µM* | 2% | -4% | 3% | -16%
COc1ccc(/C=C/c2nc(C#N)c(N3CCN(c4ccccc4)CC3)o2)cc1OC | · | 0% | 12% | · | 6% | ·
Cc1ccc(OCc2nc3ccccc3n2CC(C)C)cc1 | · | 5% | 22% | · | 2% | ·
COc1cn(CC(=O)Nc2ccccc2)c(CN2CCCCC2)cc1=O | · | 46% | 8% | · | 3% | ·
CCOC(=O)c1ccc(NC(=O)CSc2nc3c(c(=O)n2-c2ccccc2OC)SCC3)cc1 | -22% | 1% | ? | 0% | -3% | -4%
CCOc1ccc(C(=O)Nc2ccc(S(=O)(=O)Nc3nc(C)cc(C)n3)cc2)cc1OC | · | 5% | 14% | · | 0% | ·
CC(/C=C/c1ccco1)=N/NC(=O)c1ccccc1Cl | -10% | 22µM* | 4% | 4% | -1% | -9%
CCCCCOC(=O)Cc1c(O)c2ccccc2n(C)c1=O | -4% | 4µM* | -17% | -18% | -17% | -6%
O=C(/C=C/c1ccc([N+](=O)[O-])cc1)c1ccco1 | -13% | -27% | -10% | 1% | -3% | ?
CCOC(=O)c1ccc(NC(=O)Nc2ncc(Cl)cc2Cl)cc1 | -17% | 40µM* | -9% | 0% | · | ·
Cc1oc(-c2ccc(F)cc2)nc1CN(Cc1ccccn1)CC1CCCO1 (stereo not given) | 70% | 40µM* | 6% | 12% | -7% | -13%
